Screening results deposited in PubChem BioAssay by National Center for Advancing Translational Sciences (NCATS).
D1 agonist = activates the human D1 dopamine receptor. HEK293 T-REx D1 cells, calcium flux, agonist mode. activation, % at 2 µM. 1% of 360,000 active. AID 504660; in the data active means activation above about 30%; further: 0% is about no effect
Target sequence (P21728 whole entry, looked up): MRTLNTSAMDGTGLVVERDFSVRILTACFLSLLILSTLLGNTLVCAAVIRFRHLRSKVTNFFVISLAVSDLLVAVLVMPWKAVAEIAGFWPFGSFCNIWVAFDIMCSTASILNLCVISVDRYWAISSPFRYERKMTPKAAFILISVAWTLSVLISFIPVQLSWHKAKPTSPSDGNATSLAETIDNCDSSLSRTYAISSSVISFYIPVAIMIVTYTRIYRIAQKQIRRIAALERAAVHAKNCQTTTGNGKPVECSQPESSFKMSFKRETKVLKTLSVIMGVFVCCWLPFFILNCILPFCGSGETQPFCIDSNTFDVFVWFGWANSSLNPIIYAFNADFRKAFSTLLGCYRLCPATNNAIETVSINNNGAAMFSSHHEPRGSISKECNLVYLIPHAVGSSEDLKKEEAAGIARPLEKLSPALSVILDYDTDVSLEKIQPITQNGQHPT
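Tetracycline-induced HEK293 TREx D1 cells, force-coupled to calcium signalling, were dye-loaded with a no-wash calcium kit. Compound was pin-added after a 10 s baseline. Fluorescence was read kinetically at 1 cycle/s for 180 s, with calcium rises flagged as agonism.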
Epigenetic reg = regulators of epigenetic silencing causing reporter derepression in mouse cells; murine LDR cells, GFP reporter derepression, 30 h; Potency, µM (highest dose often 53.9 µM), for inactives: at the highest dose GFP activation, hits mostly activators; 0.2% of 280,000 active; further: potency means the concentration at half of the fitted maximal effect; % of control where 0% means no effect; nearly all actives have a fitted effect of over 60% in size
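Reporter derepression read as number of fluorescent GFP-positive objects, 20-120 um in size, counted by laser-scanning cytometer. Mouse LDR line with an epigenetically silenced CMV-GFP locus; compound incubation 30 h, 37 C.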
TRHR enhancer-1 = allosteric enhancers of human TRH receptor; P34981; TRHR cells, fluo-8 calcium fluorescence, EC20 TRH enhancement; enhancement, % at 2 µM; 0.66% of 360,000 active; AID 493056; in the data active means enhancement above about 30%; further: 0% is about no effect
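Enhancer read-out: after compound pinning and an initial kinetic agonist-mode read, an EC20 of TRH (10 nM final) was injected and fluo-8 calcium signal (Ex 480/Em 530) followed at 1 s/cycle for 100 cycles in TRHR-expressing cells.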
D1 PAM = potentiators of human D1 dopamine receptor; AID 504651; 0.036% of 360,000 active; P21728; potentiation, % at 10 µM; HEK293 TREx D1 cells, calcium flux, dopamine EC20 potentiation; in the data active means potentiation above about 30%; further: 0% is about no effect
TRHR agonist-1 = agonists of human TRH receptor; P34981; TRHR cells, calcium flux fluo-8, FDSS agonist mode; activation, % at 2 µM; 0.18% of 360,000 active; AID 493084; in the data active means activation above about 30%; further: 0% is about no effect
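Read-out: compound-evoked intracellular calcium rise in TRHR cells, fluo-8 dye, kinetic FDSS fluorescence at 1 s/cycle following a 10-cycle baseline. Cells cultured overnight before dye loading (30 min–1.5 h, RT).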
D1 antagonist = blocks dopamine activation of the human D1 receptor; P21728; HEK293 TREx D1 cells, calcium flux, dopamine EC80; active compounds read low; activity change, negative = inhibition, % at 10 µM; 3.2% of 360,000 active; in the data active means activity change below about -30%; further: on the % scale 0 is the no-effect control and ±100 the full control effect
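Tetracycline-induced HEK293 T-REx cells with force-coupled D1 receptor were loaded with a no-wash calcium dye. Compound was added after a 10 s baseline and read kinetically for 180 s; EC80 dopamine was then added and calcium flux followed another 180 s.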
TRHR enhancer-2 = confirmation of human TRH receptor allosteric enhancers. activity change, negative = inhibition, % at 46.1 µM. shares compounds with TRHR enhancer-1. AID 493076. 970 tested, under 10 active. TRH receptor cell assay, enhancer confirmation qHTS;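 further: compound effect scored on response to added TRH at EC20 of 10 nM; 0% is about no effect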
TRHR agonist-2 = human TRH receptor agonism confirmation; shares compounds with TRHR enhancer-1; TRHR-expressing cells, agonist activation read-out; Potency, µM (doses to about 46.1 µM), inactives show top-dose activation, actives largely listed as activators; 8% of 970 active; AID 493078; further: potency means the concentration at half of the fitted maximal effect; 0% is about no effect; nearly all actives have a fitted effect of over 75% in size
The depositor's hits bear a star; [ ] = another dose, or the depositor's remark. Most compounds without a hit are left out; they make up all but 4.6% or so of the library. Unless noted, the call rests on the fitted dose curve; in most records, active means well fitted curve in the direction sought with a large enough effect; inconclusive means small, poorly fitted or top-dose-only effect, or another doubt; inactive means no such curve, though single readings can be large; an effect the other way counts as inactive or inconclusive.

Cc1cc(/C=C2/C(=O)NN(c3ccccc3)C2=O)c(C)n1-c1cccc(O)c1 was read as D1 agonist 0, Epigenetic reg 0%, TRHR enhancer-1 -3, D1 PAM -2, TRHR agonist-1 -1 and D1 antagonist -13.
Screening COc1ccc(NC(=O)c2ccc3c(=O)n4c(nc3c2)CCCCC4)cc1 returned D1 agonist 0, TRHR enhancer-1 76*, D1 PAM -2, TRHR agonist-1 0, D1 antagonist -4, TRHR enhancer-2 -4 and TRHR agonist-2 -1%.
`Fc1ccc(CNc2ncccn2)cc1` gave D1 agonist -1, TRHR enhancer-1 42*, D1 PAM 9, TRHR agonist-1 -1, D1 antagonist -13, TRHR enhancer-2 2 and TRHR agonist-2 -1%.
Screening Cc1ccc(Cl)cc1-n1c(=O)c2sc3ccccc3c2n(CC(=O)NC2CCCCC2)c1=O returned D1 agonist 0, Epigenetic reg 4%, TRHR enhancer-1 -18, D1 PAM 1, TRHR agonist-1 1 and D1 antagonist 5.
Cc1ccc(NC(=O)COc2coc(CN3c4ccccc4CC3C)cc2=O)c(C)c1 (centres undefined) was read as D1 agonist 3, TRHR enhancer-1 3, D1 PAM -11, TRHR agonist-1 0 and D1 antagonist -14.
For COc1cc(C#N)c(NC(=O)CN2CCC(C(N)=O)CC2)cc1OC the results were D1 agonist 6, Epigenetic reg -1%, TRHR enhancer-1 61*, D1 PAM 5, TRHR agonist-1 0, D1 antagonist -1, TRHR enhancer-2 -5 and TRHR agonist-2 6%.
For C#CCN(C)CC/C=C1\c2ccccc2CSc2ccccc21 the results were D1 agonist 3, Epigenetic reg -1%, TRHR enhancer-1 -3, D1 PAM -23, TRHR agonist-1 74*, D1 antagonist -2, TRHR enhancer-2 -6 and TRHR agonist-2 1%.
Screening COC(=O)NC(CC(C)=O)c1ccccc1 (centres undefined) returned Epigenetic reg 0%[10.1 µM].
Screening O=C(Cc1nc2ccccc2[nH]c1=O)c1ccccc1 returned D1 agonist 52*, Epigenetic reg 8%, TRHR enhancer-1 1, D1 PAM -4, TRHR agonist-1 31*, D1 antagonist -7, TRHR enhancer-2 -4 and TRHR agonist-2 inconclusive.
Screening CCOc1ccc(C(=O)Nc2ccc(NC(=O)c3ccccc3)cc2)cc1Br returned D1 agonist -1, Epigenetic reg -1%, TRHR enhancer-1 -6, D1 PAM -6, TRHR agonist-1 1 and D1 antagonist -25.
COc1cc(OC)cc(C(=O)NCc2cc(C)nc3ccccc23)c1 was read as D1 agonist 5, Epigenetic reg -1%[10.1 µM], TRHR enhancer-1 -2, D1 PAM 11, TRHR agonist-1 33*, D1 antagonist -3, TRHR enhancer-2 -8 and TRHR agonist-2 1%.
For CCOC(=O)C1=C(COC(=O)c2cc(OC)c(OC)cc2[N+](=O)[O-])NC(=O)NC1C (centres undefined) the results were D1 agonist 2, TRHR enhancer-1 4, D1 PAM -2, TRHR agonist-1 0 and D1 antagonist -11.
CC(=O)N1N=C(c2cccc(Cl)c2)OC1c1ccc(C(C)C)cc1 (centres undefined) was read as D1 agonist 4, Epigenetic reg 1%, TRHR enhancer-1 3, D1 PAM -4, TRHR agonist-1 1 and D1 antagonist 1.
